SMILES strings stand for the structures. Several values for one entry are separate records, joined by “and”; a condition that tells them apart may be missing. Equal entries are not always repeated. Results filed as inconclusive are left out. Activity calls are given as the source filed them. Unless noted, the call rests on the fitted dose curve; in most records, active means well fitted curve in the direction sought with a large enough effect; inconclusive means small, poorly fitted or top-dose-only effect, or another doubt; inactive means no such curve, though single readings can be large; an effect the other way counts as inactive or inconclusive.

Test system in the first assay: not listed separately
The assay is described as follows: Primary qHTS for inhibitors of nuclear receptor binding SET domain protein 2 (NSD2) in an RCH-ACV wild type WT cells (2C) (AID 1645877). Further: nearly all actives have a fitted effect of over 70% in size. Further: potency means the concentration at half of the fitted maximal effect. Conditions: RCH-ACV (leukaemia line) NSD2 WT (2C) viability, CellTiter-Glo, 72 h; series mostly up to 44.9 µM. On the technique in general: qHTS replaces the single test concentration by a dilution series.
With `CCCCC(F)(F)[C@@]1(O)CC[C@H]2[C@H](CC(=O)[C@@H]2CCCCCCC(=O)O)O1`, the Potency entry is “inactive”.
Take `COc1cc(F)c(C(C)C)cc1-c1ccc(C(F)(F)F)cc1CN1C(=O)O[C@H](c2cc(C(F)(F)F)cc(C(F)(F)F)c2)[C@@H]1C`: the Potency result was “inactive”.
For `CCCCCCCCCCCCCCCC(=O)O[C@H]1[C@@H](O)[C@@H](O)[C@@H]([C@H](NC(=O)[C@@H]2C[C@@H](CCC)CN2C)[C@H](C)Cl)O[C@@H]1SC`, the Potency entry is “inactive”.
As for `Nc1ncnc2c1c(-c1cccc(OCc3ccccc3)c1)cn2C1CC(CN2CCC2)C1` (configuration not stated), the Potency was 2.9 µM (active).
For the molecule `CN(C)CCCNC(=O)c1ccc(-c2cc(O)c3ncccc3c2)cc1`, the Potency was 10.3 µM (active) and 9.34 µM (active).
As to `CCN1C[C@H](C)n2c(c(O)c3c(=O)n(Cc4ccc(F)c(Cl)c4)nc(C(=O)NC)c32)C1=O`, the Potency result was “inactive”.
In the case of `CNC1CCC(N(Cc2cccc(-c3ccncc3)c2)C(=O)c2sc3ccccc3c2Cl)CC1` (configuration not stated), the Potency is 5.78 µM (active) and 7.42 µM (active).

In the next assay the target is Rap guanine nucleotide exchange factor 3 (Homo sapiens) (UniProt O95398). The assay is described as follows: Confirmatory qHTS for agonist of cAMP-regulated guanine nucleotide exchange factor 3 (EPAC1) (AID 1645881).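 Further: EPAC1 catalysed release of BODIPY-GDP from Rap1B seen as fluorescence loss; 100% = effect of cAMP agonist control; nearly all actives have a fitted effect of over 75% in size.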 As to conditions: EPAC1 Rap1B BODIPY-GDP exchange fluorescence; series mostly up to 154 µM.
Sequence of Rap guanine nucleotide exchange factor 3 (Homo sapiens) (O95398 whole entry, looked up): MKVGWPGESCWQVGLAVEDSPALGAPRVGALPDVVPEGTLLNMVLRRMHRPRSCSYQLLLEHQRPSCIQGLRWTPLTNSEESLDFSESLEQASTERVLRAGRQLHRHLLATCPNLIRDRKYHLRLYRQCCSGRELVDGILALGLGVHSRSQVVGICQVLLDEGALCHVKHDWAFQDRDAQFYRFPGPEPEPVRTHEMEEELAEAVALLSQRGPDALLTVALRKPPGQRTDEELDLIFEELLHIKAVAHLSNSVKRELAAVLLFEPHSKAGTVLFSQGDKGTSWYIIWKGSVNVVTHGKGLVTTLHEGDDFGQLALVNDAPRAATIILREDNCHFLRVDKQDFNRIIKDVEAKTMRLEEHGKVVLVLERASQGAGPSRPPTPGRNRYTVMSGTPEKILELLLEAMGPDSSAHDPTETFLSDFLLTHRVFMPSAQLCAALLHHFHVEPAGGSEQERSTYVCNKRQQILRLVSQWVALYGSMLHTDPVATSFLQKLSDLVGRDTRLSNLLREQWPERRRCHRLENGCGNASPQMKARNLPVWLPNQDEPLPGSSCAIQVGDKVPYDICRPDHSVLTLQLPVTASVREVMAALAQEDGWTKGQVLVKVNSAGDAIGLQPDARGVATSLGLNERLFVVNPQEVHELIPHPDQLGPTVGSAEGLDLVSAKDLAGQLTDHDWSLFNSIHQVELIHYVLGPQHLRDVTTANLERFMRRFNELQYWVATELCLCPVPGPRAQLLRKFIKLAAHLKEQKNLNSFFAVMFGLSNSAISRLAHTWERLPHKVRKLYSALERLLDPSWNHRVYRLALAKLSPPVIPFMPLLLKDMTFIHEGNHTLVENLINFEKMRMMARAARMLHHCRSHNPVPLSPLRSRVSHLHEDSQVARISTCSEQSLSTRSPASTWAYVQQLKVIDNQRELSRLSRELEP
With `O=c1cc(-c2ccc(O)c(O)c2)oc2cc(O)cc(O)c12`, the Potency entry was “inactive”.
As for `C[C@@H](O[C@H]1OCCN(Cc2n[nH]c(=O)[nH]2)[C@@H]1c1ccc(F)cc1)c1cc(C(F)(F)F)cc(C(F)(F)F)c1`, the Potency entry is “inactive”.
On the same count and under the same terms, the same measure for `NC(=O)c1nnn(Cc2cc(Cl)c(C(=O)c3ccc(Cl)cc3)c(Cl)c2)c1N`: “inactive”.

The target of another assay is Rap guanine nucleotide exchange factor 4 (Homo sapiens) (UniProt Q8WZA2). The assay is described as follows: Confirmatory qHTS for agonist of cAMP-regulated guanine nucleotide exchange factor 4 (EPAC2) (AID 1645884).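 Further: nucleotide exchange releases bodipy-GDP from Rap1 and this lowers its fluorescence; on the % scale 0 is the no-effect control and ±100 the full control effect; nearly all actives have a fitted effect of over 65% in size.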 As to conditions: EPAC2 GEF activity, Rap1B-BODIPY-GDP fluorescence; series mostly up to 154 µM.
Sequence of Rap guanine nucleotide exchange factor 4 (Homo sapiens) (Q8WZA2 whole entry, looked up): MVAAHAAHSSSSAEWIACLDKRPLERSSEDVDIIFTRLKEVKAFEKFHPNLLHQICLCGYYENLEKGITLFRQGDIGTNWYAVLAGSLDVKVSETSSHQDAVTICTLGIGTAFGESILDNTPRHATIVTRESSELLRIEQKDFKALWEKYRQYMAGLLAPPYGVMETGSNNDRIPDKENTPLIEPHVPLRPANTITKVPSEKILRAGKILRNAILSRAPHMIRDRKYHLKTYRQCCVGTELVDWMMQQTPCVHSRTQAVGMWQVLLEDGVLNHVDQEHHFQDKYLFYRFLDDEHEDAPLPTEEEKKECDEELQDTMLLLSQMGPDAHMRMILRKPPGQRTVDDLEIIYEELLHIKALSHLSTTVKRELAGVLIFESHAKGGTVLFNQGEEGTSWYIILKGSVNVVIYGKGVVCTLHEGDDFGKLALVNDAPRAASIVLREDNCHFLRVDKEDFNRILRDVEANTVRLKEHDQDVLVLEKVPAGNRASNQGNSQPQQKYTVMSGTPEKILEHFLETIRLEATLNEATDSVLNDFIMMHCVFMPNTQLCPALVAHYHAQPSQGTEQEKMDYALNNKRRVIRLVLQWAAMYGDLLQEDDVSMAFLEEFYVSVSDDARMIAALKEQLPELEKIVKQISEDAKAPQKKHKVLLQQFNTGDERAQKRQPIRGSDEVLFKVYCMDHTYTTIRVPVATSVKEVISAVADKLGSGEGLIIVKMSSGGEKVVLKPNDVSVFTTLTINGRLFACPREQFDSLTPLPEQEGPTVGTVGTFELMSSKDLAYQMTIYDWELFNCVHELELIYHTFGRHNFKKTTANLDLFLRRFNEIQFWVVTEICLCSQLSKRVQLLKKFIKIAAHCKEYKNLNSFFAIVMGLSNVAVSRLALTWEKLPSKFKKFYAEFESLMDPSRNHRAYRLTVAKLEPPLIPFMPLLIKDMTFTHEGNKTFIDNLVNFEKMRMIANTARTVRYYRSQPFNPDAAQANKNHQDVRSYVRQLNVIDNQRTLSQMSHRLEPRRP
In the case of `O=c1cc(-c2ccc(O)c(O)c2)oc2cc(O)cc(O)c12`, the Potency result is “inactive”.
`C[C@@H](O[C@H]1OCCN(Cc2n[nH]c(=O)[nH]2)[C@@H]1c1ccc(F)cc1)c1cc(C(F)(F)F)cc(C(F)(F)F)c1`: the Potency result is “inactive”.
Take `NC(=O)c1nnn(Cc2cc(Cl)c(C(=O)c3ccc(Cl)cc3)c(Cl)c2)c1N`: the activation is 5.43% [at 17.1 µM, percent relative to cAMP agonist control] (inactive).

The next assay shares this target. The assay is described as follows: Confirmatory qHTS for antagonist of cAMP-regulated guanine nucleotide exchange factor 4 (EPAC2) (AID 1645885). Further: nearly all actives have a fitted effect of over 25% in size. Further: potency means the concentration at half of the fitted maximal effect. On activity change, negative = inhibition: on the % scale 0 is the no-effect control and ±100 the full control effect. As to conditions: EPAC2 Rap1B-BODIPY-GDP exchange fluorescence, biochemical; series mostly up to 114 µM.
Take `O=c1cc(-c2ccc(O)c(O)c2)oc2cc(O)cc(O)c12`: the Potency result was “inactive”.
Same read-out and setting: the figure for `C[C@@H](O[C@H]1OCCN(Cc2n[nH]c(=O)[nH]2)[C@@H]1c1ccc(F)cc1)c1cc(C(F)(F)F)cc(C(F)(F)F)c1` is 22.1 µM (active).
As for `NC(=O)c1nnn(Cc2cc(Cl)c(C(=O)c3ccc(Cl)cc3)c(Cl)c2)c1N`, the activity change, negative = inhibition was -14.9% [at 12.7 µM] (inactive).
Take `Cc1cc2nc3c(=O)[nH]c(=O)nc-3n(CC(O)C(O)C(O)CO)c2cc1C` (configuration not stated): the Potency result is “inactive”.

The next assay deals with Catechol O-methyltransferase (Homo sapiens) (UniProt P21964). The assay is described as follows: Confirmatory Screen for Target Class Profiling of Small Molecule Inhibitors of Methyltransferases (AID 1745852; calls by dose curve; further: potency means the concentration at half of the fitted maximal effect; on activity change, negative = inhibition: on the % scale 0 is the no-effect control and ±100 the full control effect). As to conditions: MTase-Glo luminescence, SAH detection, recombinant enzyme; measured here: COMT max response; stronger effect = lower value.
Sequence of Catechol O-methyltransferase (Homo sapiens) (P21964 whole entry, looked up): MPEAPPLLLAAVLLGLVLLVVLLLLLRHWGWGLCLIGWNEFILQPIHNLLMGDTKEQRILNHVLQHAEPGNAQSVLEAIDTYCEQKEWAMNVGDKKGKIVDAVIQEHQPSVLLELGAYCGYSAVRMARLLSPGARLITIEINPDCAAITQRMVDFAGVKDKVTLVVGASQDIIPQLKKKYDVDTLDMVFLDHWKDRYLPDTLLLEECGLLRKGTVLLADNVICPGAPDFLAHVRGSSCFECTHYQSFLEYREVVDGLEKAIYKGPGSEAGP
With `Clc1ccc(C2(c3ccc(-c4cn[nH]c4)cc3)CCNCC2)cc1`, the activity turned out to be 0.191%.
Same read-out and setting: the figure for `c1ccc(-c2oc3ncnc(NC[C@@H]4CCCO4)c3c2-c2ccccc2)cc1` is -58.1%; for `CN1CCc2c(n(Cc3ccc(C(=O)NO)cc3)c3ccccc23)C1` it is 0%; for `CNC(=O)c1ccc2c(C(=Nc3cccc(CN(C)C)c3)c3ccccc3)c(O)[nH]c2c1` it is -17.1%.
With `Nc1[nH]nc2nnc(-c3c(-c4ccccc4)nn4ccccc34)cc12`, the activity was -90.6%.
Same read-out and setting: the same measure for `NS(=O)(=O)c1ccc(Nc2nc(OCC3CCCCC3)c3[nH]cnc3n2)cc1`: -14.9%; for `c1cc(OCCN2CCCCC2)cc(-c2n[nH]c3ccc(-c4ncn[nH]4)cc23)c1`: -3.59%.
As to `Cc1ccccc1-n1c(Cn2nc(-c3cccc(O)c3)c3c(N)ncnc32)nc2cccc(C)c2c1=O`, the activity is -10.8%.
On to `CC(C)CNc1ccnc(NCc2csc(-c3ccccc3)n2)n1`, for which the activity was -9.21%.
Still for that read-out and setting: the figure for `CC1(COc2ccc3c(c2)ncn3-c2ccc3cccc(N4CCC(N)CC4)c3n2)COC1` is -30.2%; for `CCN1CCC(n2cc(CNc3cc(Cl)c4ncc(C#N)c(Nc5ccc(F)c(Cl)c5)c4c3)nn2)CC1` it is -89.7%.
Still for that read-out and setting: the figure for `Nc1ncnc2c1c(-c1cccc(OCc3ccccc3)c1)cn2C1CC(CN2CCC2)C1` (configuration not stated) is -26%; for `Cc1ccc2c(c1)c1c(n2CCc2ccc(C)nc2)CCN(C)C1` it is -6.68%; for `CN(C)CCCNC(=O)c1ccc(-c2cc(O)c3ncccc3c2)cc1` it is -84% and -99.6%.
Consider `CNC1CCC(N(Cc2cccc(-c3ccncc3)c2)C(=O)c2sc3ccccc3c2Cl)CC1` (configuration not stated), for which the activity was -14.8%.

A further assay has as its target Guanidinoacetate N-methyltransferase (Homo sapiens) (UniProt Q14353). Described as above. Conditions: MTase-Glo luminescence, SAH detection, recombinant enzyme; activity change, negative = inhibition: at 57.3 µM (top of the series).
For the molecule `Clc1ccc(C2(c3ccc(-c4cn[nH]c4)cc3)CCNCC2)cc1`, the activity change, negative = inhibition came out at 0%.
`c1ccc(-c2oc3ncnc(NC[C@@H]4CCCO4)c3c2-c2ccccc2)cc1`: the Potency was 24.1 µM (active).
`CN1CCc2c(n(Cc3ccc(C(=O)NO)cc3)c3ccccc23)C1`: the activity change, negative = inhibition came out at 0.311%.
As to `CNC(=O)c1ccc2c(C(=Nc3cccc(CN(C)C)c3)c3ccccc3)c(O)[nH]c2c1`, the activity change, negative = inhibition was -9.55%.
For `Nc1[nH]nc2nnc(-c3c(-c4ccccc4)nn4ccccc34)cc12`, the Potency was 19.2 µM (active).
As for `NS(=O)(=O)c1ccc(Nc2nc(OCC3CCCCC3)c3[nH]cnc3n2)cc1`, the activity change, negative = inhibition is -2.65%.
On the same count and under the same terms, the figure for `c1cc(OCCN2CCCCC2)cc(-c2n[nH]c3ccc(-c4ncn[nH]4)cc23)c1` is 2.7%.
On the same count and under the same terms, the same measure for `Cc1ccccc1-n1c(Cn2nc(-c3cccc(O)c3)c3c(N)ncnc32)nc2cccc(C)c2c1=O`: 0%; for `CC(C)CNc1ccnc(NCc2csc(-c3ccccc3)n2)n1`: -8.39%.
For `CC1(COc2ccc3c(c2)ncn3-c2ccc3cccc(N4CCC(N)CC4)c3n2)COC1`, the Potency was 42.9 µM (active).
Regarding `CCN1CCC(n2cc(CNc3cc(Cl)c4ncc(C#N)c(Nc5ccc(F)c(Cl)c5)c4c3)nn2)CC1`, the Potency is 10.8 µM (active).
As to `Nc1ncnc2c1c(-c1cccc(OCc3ccccc3)c1)cn2C1CC(CN2CCC2)C1` (configuration not stated), the Potency is 30.4 µM (active).
As for `Cc1ccc2c(c1)c1c(n2CCc2ccc(C)nc2)CCN(C)C1`, the activity change, negative = inhibition was -3.88%.
As to `CN(C)CCCNC(=O)c1ccc(-c2cc(O)c3ncccc3c2)cc1`, the activity change, negative = inhibition is 2.82% and 3.64%.
Turning to `CNC1CCC(N(Cc2cccc(-c3ccncc3)c2)C(=O)c2sc3ccccc3c2Cl)CC1` (configuration not stated), the activity change, negative = inhibition was -1.13%.
